# Assay results published in PubChem BioAssay (NCI).
# The panel holds about 83,000 compounds, 20% with a hit somewhere; the sample as a whole holds those more often.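 In brief: 96-well plates, 48 h treatment, single concentration, percent growth endpoint.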 Values without a mark were called inactive. Calls of active or inactive are those of the source.
# System: UACC-62 melanoma
# Experiment: NCI-60 one-dose screen, 48 h (100 = growth as untreated, 0 = no growth, -100 = all killed)
# Conditions: 10 µM unless noted
# Protocol: Growth inhibition of the UACC-62 human tumor cell line is measured as a screen for anti-cancer activity. Cells are grown in 96 well plates and exposed to the test compound for 48 hours. Compounds are tested at a single concentration, which is 10^-5 M for most compounds. The reported endpoint is percent growth (GI% or GIPRCNT), where numbers from 0 - 100% represent growth inhibition, and numbers from -100% - 0 represent cell death. For example, a value of 40 represents 60% growth inhibition. A value of 0 means no net growth occurred over the course of the experiment. A value of -40 indicates 40% of cells at the beginning of the experiment died by the end of the experiment. A value of -100 means all cells are dead at the end of the experiment.
# NCI-60 Human Tumor Cell Lines Screen was performed using the standard one-dose NCI protocol, which is described in more detail at https://dtp.cancer.gov/discovery_development/nci-60/default.htm.
# Compounds with GIPRCNT values below 10 were considered active. Activity score was based on GIPRCNT using the following formula: […]
# Score is 0 for GIPRCNT values of 100 or above, 50 for GIPRCNT values of 0, and 100 for GIPRCNT values of -100.
row,Structure (SMILES),growth
1,Cc1oc2nc[nH]c(=O)c2c1C(=O)/C=C/c1ccc(Br)cc1,13.2%
2,O=C(/C=C/c1cccc2ccccc12)c1ccc(NC(=O)c2ccccc2CN2C(=O)c3ccccc3C2=O)cc1,69.3%
3,O=C(Nc1ccc(Cl)cc1F)c1ccccc1O,9.27% (active)
4,COc1ccc(-c2cc(-c3ccc(Cl)cc3)c(C#N)c(=O)n2CCCCCC(=O)Nc2ccccc2N)cc1,4.17% (active)
5,CCCCCCn1c(-c2ccc(C(=O)O/N=C(\N)c3ccc4ccccc4c3)cc2)nc(-c2ccccc2)c1-c1ccccc1,61.1%
6,NCCCNc1nc2ccccc2c2c(=O)c3cc(C(F)(F)F)ccc3sc12,95.1%
7,CCOC(=O)c1cn2ncnc(Oc3ccc(NC(=O)NCCN4CCOCC4)c(Cl)c3)c2c1C,97.6%
8,C/C(=C\C(=O)c1ccc(Cl)cc1)c1ccc(Cl)cc1,92.8%
9,COc1ccc2c(c1)c(-c1nn3cc(-c4cccs4)nc3s1)cn2C,64.1%
10,N[C@@H](Cc1ccccc1)[C@@H](O)C(=O)NCc1ccc(F)cc1,94.5%
11,O=C1CCC(C(=O)NCCNCCNC(=O)C2CCC(=O)N2)N1 (stereo not given),99.4%
12,NC[C@@H]1O[C@H](O[C@@H]2[C@@H](CO)OC(O[C@@H]3[C@@H](O)[C@H](N)C[C@H](N)[C@H]3OC3O[C@H](CN)[C@@H](O)[C@H](O)[C@H]3N)[C@@H]2O)[C@H](N)[C@@H](O)[C@@H]1O (stereo not given in full),118%
13,Oc1ccc(CCl)c2cccnc12,100%
14,Cc1cc2nc3ccc(N=Nc4ccc(N(C)C)cc4)cc3n(-c3ccccc3)c-2cc1=N,-76.7% (active)
15,CC/C=C\C[C@@H](O)C/C=C1/C(=O)C=C[C@H]1C/C=C\CCCC(=O)OC,-50.6% (active)
16,CCN1C(=O)N(CC)C2Nn3c(s/c(=C4\C(=O)N(CCC(C)C)c5ccccc54)c3=O)=NC21 (stereo not given),67.1%
17,CN1CCN(c2ccc(-c3ccc4ncc(C#N)c(Nc5ccc(F)c(Cl)c5)c4c3)cc2)CC1,69.7%
18,CCCCCCN1C(=O)/C(=c2\sc3n(c2=O)C2C(NN=3)N(CC)C(=O)N2CC)c2ccccc21 (stereo not given),30.7%
19,O=C(Nc1ccc(I)cc1F)c1cc(I)ccc1O,-24.1% (active)
20,COc1cc(CCC[P+](c2ccccc2)(c2ccccc2)c2ccccc2)c(OC)c(OC)c1OC,31.1%

row,Structure (SMILES),growth
1,O=C(/C=C/c1sc(Cl)nc1Cl)c1ccc(F)cc1,93.3%
2,CNc1ccc(Nc2cccc(C)c2)c2c1C(=O)c1ccccc1C2=O,64.9%
3,O=C(Nc1ccc(OS(=O)(=O)c2ccc(F)cc2)cc1)c1ccc(Cl)cc1,96%
4,CCOc1c(B(O)O)cccc1-c1nc2ccc3[nH]ncc3c2c2c1CCCC2,88.1%
5,COc1cc(/C=C/c2c(C(C)=O)c(C)nc3ccccc23)cc(OC)c1OC,39.8%
6,COc1cccc2c(=O)c3c(sc12)c(N1CCNCC1)nc1ccccc13,105%
7,CCOC(=O)c1[nH]c(C)c(C(=O)OCc2ccccc2C#N)c1C,73.6%
8,COC(=O)/C=C1\S/C(=N\Nc2ccc([N+](=O)[O-])cc2[N+](=O)[O-])N(C2CCCCC2)C1=O,38.7%
9,O=S(=O)(NCCCNc1cc(-c2c(-c3cccc(O)c3)nc3sccn23)ccn1)c1cccc2ccccc12,39%
10,CCOC(=O)Nc1ccc(-c2nc(-c3cccc(OC)c3)c(-c3ccnc(Br)c3)[nH]2)cc1,21.2%
11,Cc1cc(=O)oc2cc(OC(=O)N3CCN(C)CC3)ccc12,97.6%
12,CSc1ccc2c(c1)c(CCN)c(C)n2Cc1ccc(Cl)c(Cl)c1,-89.6% (active)
13,COc1cccc(-c2nc(-c3ccc(NC(=O)c4ccccc4)cc3)[nH]c2-c2ccnc(Br)c2)c1,16.4%
14,CS(=O)(=O)Nc1cc(-c2ccc3ncnc(Nc4cccc(Cl)c4F)c3c2)cnc1Cl,8.37% (active)
15,NCCCNc1nc2ccccc2c2c(=O)c3cc(F)cc(Cl)c3sc12,98.7%
16,O=C(N/N=C/[C@H](O)[C@H](O)[C@H](O)CO)c1ccc(NC(=O)c2cccnc2)cc1,96.2%
17,Cc1ccc(-c2nc(N3CCN(C(=O)c4ccc(OC(F)(F)F)cc4)CC3)c3ccccc3n2)cc1,75.4%
18,Oc1c(I)cc(I)cc1CNCCCN(Cc1ccccn1)Cc1ccccn1,-55.5% (active)
19,Cc1ccc(C(=O)NN2C(=O)CSC2c2cccc([N+](=O)[O-])c2)cn1 (stereo not given),98.1%
20,COc1cc(-c2nc3sccn3c2-c2ccnc(NCCCNS(=O)(=O)c3ccc(F)cc3)n2)ccc1F,29.7%
